Bioassay records from PubChem.
TDP1 block = qHTS Assay for Inhibitors of Tyrosyl-DNA Phosphodiesterase (TDP1); Potency, µM (highest dose often 130 µM), actives largely listed as inhibitors; 350,000 compounds, 0.28% hits; recombinant TDP1, AlphaScreen DNA substrate cleavage; AID 485290, 2010; also: nearly all actives have a fitted effect of over 40% in size
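Recombinant human Tdp1 (E. coli-expressed, 1 nM final) preincubated with compounds 15 min at room temperature, then 5'-biotin/3'-phosphotyrosine-FITC DNA substrate (15 nM final) added for 5 min. AlphaScreen beads (10 ug/ml final) added 10 min; cleavage lowers signal.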
TDP1 cell noCPT = qHTS for Inhibitors of human tyrosyl-DNA phosphodiesterase 1 (TDP1): qHTS in cells in absence of CPT. DT40 Tdp1-/- hTDP1 cells, no CPT, ATP luminescence, 48 h. Potency, µM (titrated, usually from 46.2 µM), actives largely listed as inhibitors. 420,000 compounds, 15% hits. AID 686978, 2013; also: nearly all actives have a fitted effect of over 55% in size
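Growth of hTDP1-complemented DT40 Tdp1-knockout cells is measured by ATP luminescence after at least 48 hr compound exposure at 37 °C, with DMSO substituting for the 20 nM CPT used in the parallel screen.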
DT40 TDP1 CPT = qHTS for Inhibitors of human tyrosyl-DNA phosphodiesterase 1 (TDP1): qHTS in cells in presence of CPT. chicken DT40 Tdp1-/-;hTDP1 cells + 20 nM CPT, ATP luminescence, 48 h. Potency, µM (titrated, usually from 46.2 µM), most hits filed as inhibitors. 420,000 compounds, 12% hits. AID 686979, 2013; also: nearly all actives have a fitted effect of over 55% in size
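Cell growth measured by CellTiter-Glo luminescence after a minimum 48 h, 37 C compound exposure with 20 nM CPT in Tdp1-knockout DT40 cells stably expressing hTDP1, seeded 400/well; qHTS titration format.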
RORg inh = qHTS for inhibitors of ROR gamma transcriptional activity; Drosophila S2 Gal4-RORgamma UAS-luciferase reporter, 20 h; Potency, µM (series often up to 53.6 µM), usual class: inhibitors; 310,000 compounds, 5.4% hits; also: nearly all actives have a fitted effect of over 60% in size
Target sequence (P51450 whole entry, looked up, the tested form may be a part): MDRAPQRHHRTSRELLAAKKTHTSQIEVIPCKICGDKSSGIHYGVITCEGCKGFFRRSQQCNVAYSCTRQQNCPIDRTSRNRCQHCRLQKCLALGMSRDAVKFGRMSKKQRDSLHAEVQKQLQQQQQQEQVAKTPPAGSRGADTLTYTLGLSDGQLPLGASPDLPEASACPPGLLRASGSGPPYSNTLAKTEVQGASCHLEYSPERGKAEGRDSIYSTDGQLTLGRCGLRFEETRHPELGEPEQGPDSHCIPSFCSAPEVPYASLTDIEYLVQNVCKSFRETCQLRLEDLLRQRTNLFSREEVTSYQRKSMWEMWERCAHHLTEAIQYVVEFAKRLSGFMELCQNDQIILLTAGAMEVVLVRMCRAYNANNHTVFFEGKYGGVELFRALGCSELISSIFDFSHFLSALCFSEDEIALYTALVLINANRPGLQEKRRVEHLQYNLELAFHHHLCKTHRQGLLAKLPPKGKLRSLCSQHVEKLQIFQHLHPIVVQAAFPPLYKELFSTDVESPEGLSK
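A Gal4/UAS one-hybrid system in insect cells: metallothionein-promoter Gal4–ROR gamma fusion plus Photinus luciferase reporter. Copper sulfate 700 uM final, 20 hr ambient incubation, luminescent detection after 10 min with reagent.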
Gal4-VP16 FLuc = VP16 counterscreen qHTS for inhibitors of ROR gamma transcriptional activity. Drosophila S2 Gal4-VP16 UAS-luciferase, luminescence, 20 h. 310,000 compounds, 3.5% hits. Potency, µM (top dose mostly 53.6 µM), usual class: inhibitors. AID 2546, 2010;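 also: Gal4-VP16 expression switched on by copper sulfate through the metallothionein promoter; nearly all actives have a fitted effect of over 50% in size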
Hits are given with their value; [ ] = another dose, or the depositor's remark. Only some compounds are listed: those with a hit (about 19% of all), similar ones and a draw of the others. Calls follow the shape of the dose curve; as a rule, active = well fitted curve in the direction sought with a large enough effect; inconclusive = small, poorly fitted or top-dose-only effect, or another doubt; inactive = no such curve, though single readings can be large; an effect the other way counts as inactive or inconclusive.

What do the screens show for `CN1C(=O)/C(=C/c2cn(CC(=O)N3CCCCC3)c3ccccc23)NC1=S`?
TDP1 block: inactive; TDP1 cell noCPT: inactive; DT40 TDP1 CPT: inactive; RORg inh: 11µM; Gal4-VP16 FLuc: inconclusive

How did O=C(CN1CCN(c2ccc(O)cc2)CC1)NCC(=O)Nc1ccc(F)c(F)c1F do in these assays?
TDP1 block: inactive; TDP1 cell noCPT: inconclusive; DT40 TDP1 CPT: inconclusive

Results for COc1cc(/C=N/O)ccc1Oc1ccc([N+](=O)[O-])cc1[N+](=O)[O-] ?
TDP1 block: inactive; TDP1 cell noCPT: 18.4µM; DT40 TDP1 CPT: inconclusive; RORg inh: inactive; Gal4-VP16 FLuc: inactive

What do the screens show for `CCCN1CNc2c(c(=O)[nH]c(=S)n2-c2ccccc2Cl)C1`?
TDP1 block: inactive; TDP1 cell noCPT: inactive; DT40 TDP1 CPT: inactive; RORg inh: inactive; Gal4-VP16 FLuc: inactive

What do the screens show for `CC(O)CNCc1ccc(-c2ccccc2)cc1` (stereo not given)?
TDP1 block: inactive; TDP1 cell noCPT: inactive; DT40 TDP1 CPT: inactive; RORg inh: inactive; Gal4-VP16 FLuc: inactive

How did COc1ccc(N2CCN(C(=O)CSc3nnc4c(C)cc5ccccc5n34)CC2)cc1 do in these assays?
TDP1 block: inactive; TDP1 cell noCPT: 13µM; DT40 TDP1 CPT: 16µM; RORg inh: inactive[10 µM]; Gal4-VP16 FLuc: inactive

Results for Cc1c(C(=O)O)sc2nc(CSc3ncc(C(F)(F)F)cc3Cl)[nH]c(=O)c12 ?
TDP1 cell noCPT: inactive; DT40 TDP1 CPT: inactive; RORg inh: inactive; Gal4-VP16 FLuc: inactive

How did Cc1ccccc1NC(=O)c1cc(S(=O)(=O)N2CCCCC2)ccc1N1CCOCC1 do in these assays?
TDP1 cell noCPT: inactive; DT40 TDP1 CPT: inactive

What do the screens show for `CCc1c(C)nc2ncnn2c1N1CCC(C(=O)N2CCN(c3ccc(F)cc3)CC2)CC1`?
TDP1 block: inactive; TDP1 cell noCPT: 15µM; DT40 TDP1 CPT: 16µM; RORg inh: inactive; Gal4-VP16 FLuc: inactive

Results for CCCCNC(=O)c1c(CSc2ccc(Cl)cc2)noc1C(=O)NCc1ccccc1 ?
TDP1 cell noCPT: inconclusive; DT40 TDP1 CPT: 18.4µM

What do the screens show for `CCN(CC)c1nc(SCCOC(=O)Nc2ccccc2)nc(N(CC)CC)n1`?
TDP1 block: inactive; TDP1 cell noCPT: inconclusive; DT40 TDP1 CPT: 18µM; RORg inh: inactive; Gal4-VP16 FLuc: inactive

What do the screens show for `CNC(=O)c1[nH]cnc1C(=O)N[C@@H](Cc1ccccc1)C(=O)OCc1ccccc1`?
TDP1 block: inactive; TDP1 cell noCPT: inconclusive; DT40 TDP1 CPT: 14.6µM; RORg inh: 17.8µM; Gal4-VP16 FLuc: inconclusive

Results for Cc1ccc(OCCN2CCC2(C)C(=O)NCc2ccc(C(F)(F)F)cc2)cc1 (stereo not given) ?
TDP1 cell noCPT: 20.6µM; DT40 TDP1 CPT: inconclusive

Results for COc1ccc(CNS(=O)(=O)NCc2ccc(C)cc2)cc1OC ?
TDP1 block: inactive; TDP1 cell noCPT: 16µM; DT40 TDP1 CPT: inconclusive; RORg inh: inactive; Gal4-VP16 FLuc: inconclusive

Results for CCOC(=O)c1c(C)[nH]c(C)c1S(=O)(=O)N(C)CC(=O)N1CCN(c2ccccc2OC)CC1 ?
TDP1 block: inactive; TDP1 cell noCPT: inconclusive; DT40 TDP1 CPT: 18.4µM

What do the screens show for `O=C(N/N=C/c1ccc(O)cc1)c1cc[n+](Cc2ccccc2)cc1`?
TDP1 block: inactive; TDP1 cell noCPT: inactive; DT40 TDP1 CPT: inactive; RORg inh: inactive; Gal4-VP16 FLuc: inactive

Results for O=C(CN1CCC(c2nc3ccccc3s2)CC1)NCc1cccs1 ?
TDP1 block: inactive; TDP1 cell noCPT: 18µM; DT40 TDP1 CPT: inconclusive; RORg inh: inactive; Gal4-VP16 FLuc: inactive

Results for c1coc(-c2nc3nc4ccccc4nc3n2-c2ccc3c(c2)OCCO3)c1 ?
TDP1 block: inactive; TDP1 cell noCPT: inactive; DT40 TDP1 CPT: inactive; RORg inh: inactive; Gal4-VP16 FLuc: inactive

Results for Clc1ccc(CSCCc2ccncc2)cc1 ?
TDP1 block: inactive; TDP1 cell noCPT: inconclusive; DT40 TDP1 CPT: inconclusive; RORg inh: inactive; Gal4-VP16 FLuc: inconclusive

Results for CC1(C(=O)NS(=O)(=O)C2CC2)CCCN(C(=O)c2cccc(Cl)c2)C1 (stereo not given) ?
TDP1 cell noCPT: 1.46µM; DT40 TDP1 CPT: 7.31µM

How did O=C(/C=C/c1cccnc1)/C=C/c1cccnc1 do in these assays?
TDP1 block: inactive; TDP1 cell noCPT: 0.58µM; DT40 TDP1 CPT: 1µM; RORg inh: 5µM; Gal4-VP16 FLuc: 5µM

What do the screens show for `O=C(c1ccccc1)C(Sc1ncn[nH]1)c1ccccc1` (stereo not given)?
TDP1 block: inactive; TDP1 cell noCPT: inactive; DT40 TDP1 CPT: inactive; RORg inh: inactive; Gal4-VP16 FLuc: inactive

What do the screens show for `COc1ccccc1CNC(=O)c1oc2ccccc2c1C`?
TDP1 block: inactive; TDP1 cell noCPT: inactive; DT40 TDP1 CPT: inactive; RORg inh: inactive; Gal4-VP16 FLuc: inactive

What do the screens show for `Cc1ccc(C(=O)NCC(=O)NCC(=O)OCc2ccc(Oc3ccc([N+](=O)[O-])cc3)cc2)cc1`?
TDP1 cell noCPT: 21µM; DT40 TDP1 CPT: inconclusive

Results for CCNC(=O)c1ccccc1-c1nc(-c2ccccc2OC)no1 ?
TDP1 block: inactive; TDP1 cell noCPT: inconclusive; DT40 TDP1 CPT: inactive; RORg inh: inactive; Gal4-VP16 FLuc: inactive

What do the screens show for `COC(=O)[C@]1(C)N[C@H](CN(C)S(=O)(=O)c2ccc(C)cc2)[C@@H]2C(=O)N(Cc3ccccc3)C(=O)[C@@H]21`?
TDP1 block: inactive; TDP1 cell noCPT: inactive; DT40 TDP1 CPT: inactive

What do the screens show for `Cc1ccc(CSCC(=O)Nc2ccccc2F)cc1`?
TDP1 block: inactive; TDP1 cell noCPT: inactive; DT40 TDP1 CPT: inactive; RORg inh: inactive; Gal4-VP16 FLuc: inactive

What do the screens show for `Cc1oc2ncn(C)c(=O)c2c1C(=O)NC(C)c1ccccc1` (stereo not given)?
TDP1 block: inactive; TDP1 cell noCPT: inactive; DT40 TDP1 CPT: inactive

How did CC(=O)c1ccc(N2CCN(C(=O)C3CCN(S(=O)(=O)c4c(C)noc4/C=C/c4ccc(C)cc4)CC3)CC2)cc1 do in these assays?
TDP1 block: inactive; TDP1 cell noCPT: 2.59µM; DT40 TDP1 CPT: 6.51µM

How did COc1cccc(NC(=S)NC(Cc2ccccc2)c2ccccc2)c1 (stereo not given) do in these assays?
TDP1 cell noCPT: 16µM; DT40 TDP1 CPT: inconclusive

Results for O=S(=O)(NCc1ccccn1)c1ccc(Cl)c(C(F)(F)F)c1 ?
TDP1 block: inactive; TDP1 cell noCPT: inactive; DT40 TDP1 CPT: inactive; RORg inh: 7.1µM; Gal4-VP16 FLuc: inconclusive

How did O=C(CCCOc1ccc(Cl)cc1Cl)Nc1ccccc1C(=O)O do in these assays?
TDP1 cell noCPT: inactive; DT40 TDP1 CPT: inactive; RORg inh: inactive; Gal4-VP16 FLuc: inactive
